# Test results as given in PubChem BioAssay (Tox21).
# Where “and” joins values, the source holds several entries; their conditions need not be identical. Identical values can stand only once. The source holds several records for some structures; these can differ, active in one and inactive in another. Calls of active or inactive are those of the source. Where a call stands in place of a potency, no number is given. Calls follow the shape of the dose curve; as a rule, active = well fitted inhibition curve with a large enough effect in the repeat runs (not every such curve was filed as active); inconclusive = weak or mixed curves; inactive = flat fitted curve, though single readings scatter.
# Biological target: Thyrotropin-releasing hormone receptor (Homo sapiens) (UniProt P34981)
# Assay: qHTS assay to identify small molecule antagonists of the thyrotropin-releasing hormone receptor (TRHR) signaling pathway (AID 1346877)
# Settings: TRHR-HEK293, TRH-induced calcium fluorescence, antagonist mode; series mostly up to 51.3 µM
# Excerpt: National Center for Advancing Translational Sciences [NCATS]
# NIH Chemical Genomics Center [NCGC]
# U.S. Environmental Protection Agency [EPA]
# National Institutes of Environmental Health Sciences [NIEHS]
# National Toxicology Program [NTP]
# U.S. Food and Drug Administration [FDA]
# Thyrotropin-releasing hormone (TRH) receptor (TRHR) is a G-protein-coupled receptor which binds the tripeptide thyrotropin releasing hormone. TRHR is found in the brain and, when bound by TRH, acts (through phospholipase C) to increase intracellular inositol trisphosphate. It plays a crucial role in the anterior pituitary where it controls the synthesis and secretion of thyroid stimulating hormone and prolactin. The TRHR-Hek293 assay is a cell-based assay, and it has the potential to screen G protein-coupled receptors. A compound/drug can either activate (agonist) or suppress (antagonist) GPCRs that can be monitored by levels of intracellular calcium. In this assay, the Tox21 10K compound library was screened to identify potential TRHR antagonists.
# Tox21 Assay Protocol Summary:
# The TRHR-Hek293 cells were dispensed at 1500cells/4uL/well in 1536-well black-clear bottom plates using a Multidrop dispenser. After the assay plates were incubated at a 37 C/5% CO2 incubator for 18 hours, 4 uL of Dye-Loading Solution was added to each well. The plates were incubated at 37 C for 2 hours. For agonist mode, 23 nL of compounds dissolved in DMSO, positive controls or DMSO only was transferred to the assay plate by a pin tool. The fluorescence intensity in the plates was measured using FDSS 7000EX kinetic plate reader for 3 min at 1 sec intervals. For antagonist mode, 23 nL of compounds dissolved in DMSO, positive controls or DMSO only was transferred to the assay plate by a pin tool. After 5 min incubation at room temperature, 1 uL of TRH was added on the top of the cell/compound mixtures to achieve a final agonist concentration of 1 nM. The fluorescence intensity in the plates was measured using FDSS 7000EX kinetic plate reader for 3 min at 1 sec intervals. Each test compound was measured at 15 concentrations and in triplicates.
# Potency is read from the fitted curve at half-maximal effect.
# Sequence of Thyrotropin-releasing hormone receptor (Homo sapiens) (P34981 whole entry, looked up): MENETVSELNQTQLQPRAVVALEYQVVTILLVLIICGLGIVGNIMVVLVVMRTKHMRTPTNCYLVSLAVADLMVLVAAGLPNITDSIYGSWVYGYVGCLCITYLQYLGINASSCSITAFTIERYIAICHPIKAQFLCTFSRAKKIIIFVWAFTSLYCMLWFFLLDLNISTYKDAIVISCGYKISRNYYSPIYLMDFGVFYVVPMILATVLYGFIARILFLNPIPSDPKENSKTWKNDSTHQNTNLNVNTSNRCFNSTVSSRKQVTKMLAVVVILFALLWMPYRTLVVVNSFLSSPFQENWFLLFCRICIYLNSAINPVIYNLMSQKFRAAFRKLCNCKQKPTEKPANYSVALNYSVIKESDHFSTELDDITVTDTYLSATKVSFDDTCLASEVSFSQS
SMILES,"activity, negative = inhibition",Potency
CCN(CC)CCCC(C)Nc1ccnc2cc(Cl)ccc12 (stereo not given),0.384% [at 4.65 µM] (inactive) and -4.99% [at 10.5 µM] (inactive),
c1ccc2c(c1)ccc1ccccc12,,inactive
CC1=CC(=O)NS(=O)(=O)O1,,inactive
CCCCN(CCCC)CCCC,,inactive
CCCCCCCCCCCCS,,inactive
C=CCOC(=O)c1ccccc1C(=O)OCC=C,,inactive
CCCSc1ccc2nc(NC(=O)OC)[nH]c2c1,,inactive
OCCOCCN1CCN(C2=Nc3ccccc3Sc3ccccc32)CC1,,inactive
C#CCN(C)Cc1ccccc1,,inactive
O=c1[nH]c(=O)n([C@H]2C[C@H](O)[C@@H](CO)O2)cc1Br,,inactive
C=C(C)C(=O)OCCOCCOCCOC(=O)C(=C)C,,inactive
CCCCC(CC)COC(=O)CS (stereo not given),,inactive
CN(C)CCCN,,inactive
COc1ccc(NC(C)=O)cc1N,,inactive
CCCCCC1=CCCC1=O,,inactive
O=S1(=O)CC=CC1,,inactive
O=C(O)c1cc(O)c(O)c(O)c1,,inactive
CC[C@H](C)C(=O)O[C@H]1C[C@@H](C)C=C2C=C[C@H](C)[C@H](CC[C@@H]3C[C@@H](O)CC(=O)O3)[C@H]21,,38.5 µM (active) and inactive
CC1=C(C)S(=O)(=O)CCS1(=O)=O,,inactive
COc1ccc(Cl)cc1C(=O)NCCc1ccc(S(=O)(=O)NC(=O)NC2CCCCC2)cc1,,inactive

SMILES,"activity, negative = inhibition",Potency
CC(c1cc2ccccc2s1)N(O)C(N)=O (stereo not given),,inactive
CC(C)(C)[C@@H](O)[C@@H](Cc1ccc(Cl)cc1)n1cncn1,,inactive
OCC(CO)(CBr)CBr,,inactive
CCCCOC(=O)COc1ccc(Cl)cc1Cl,,inactive
C/C=C1/CC2C=CC1C2 (stereo not given),,inactive
CCCCCCCCCCCCOCCO,,inactive
CCCCCCCCCCCCc1ccccc1,,inactive
OC[C@H]1O[C@@](CO)(O[C@H]2O[C@H](CO)[C@@H](O)[C@H](O)[C@H]2O)[C@@H](O)[C@@H]1O,,inactive
CC(=O)Nc1ccccc1,,inactive
Nc1cc([N+](=O)[O-])ccc1O,,inactive
OCc1cccnc1,,inactive
O=C(O)c1ccccc1C(c1ccc(O)cc1)c1ccc(O)cc1,,inactive
Nc1ccccc1[N+](=O)[O-],,inactive
O=[N+]([O-])c1ccc(/C=C/c2ccc([N+](=O)[O-])cc2S(=O)(=O)O)c(S(=O)(=O)O)c1,,inactive
COc1cc(Cc2cnc(N)nc2N)cc(OC)c1OC,,inactive
COc1ccc(Nc2ccccc2)c(C)c1,,inactive
CC(C)(N)CO,,inactive
CCCCCOC(C)=O,,inactive
C=C(C)C(=O)Nc1ccc(Cl)c(Cl)c1,,inactive
CCCCCCCCCCCCCCO,,inactive
